Experimental data as given in PubChem BioAssay AID1159580 (chemical genetic matrix, 2015).
Several values for one entry are separate records, joined by “and”; a condition that tells them apart may be missing. Identical values can stand only once. About 2,000 (36%) of roughly 5,500 compounds were called active. Roughly 18% stayed inconclusive and do not appear here. No stated cut-off is given here; in the data, active means normalized growth mostly below about 0.91 (no sharp cut-off); inconclusive means no clear call, values can overlap the other calls; inactive means mostly above about 0.92. Some of the results follow. Where a SMILES comes first, the peptide text is derived from it. Bridges are numbered along the chain shown (N, C = ends). [ ]: non-standard residue; d: D form. The star is where a group is joined. Octanoyl(6-Me) = CCC(C)CCCCC(=O)*; Dab = NCC[CH](N)C(=O)O

Test: chemical genetic growth profiling, strain panel (AID 1159580);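 further: tested at 20 µM; growth read once vehicle control cultures reached saturation at 30 °C; 1 = growth at the plate median or of vehicle wells; lower values mean less growth of the strain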
Details: S. cerevisiae deletion strains, growth OD

Measured: normalized growth

CCC(C)CCCCC(=O)NC(CCN)C(=O)NC(C(=O)NC(CCN)C(=O)NC1CCNC(=O)C(C(C)O)NC(=O)C(CCN)NC(=O)C(CCN)NC(=O)C(CC(C)C)NC(=O)C(Cc2ccccc2)NC(=O)C(CCN)NC1=O)C(C)O (configuration not stated) ({Octanoyl(6-Me)}-[Dab]T[Dab][Dab][Dab]FL[Dab][Dab]T; lactam 4-C; configuration not given here)
inactive: locus YAL013W, strain DEP1, active compounds read low 1 | locus YAL021C, strain ccr4, active compounds read low 0.95 | locus YAL026C, strain drs2, active compounds read low 0.934 | locus YAL030W, strain snc1, active compounds read low 0.99 | locus YBL061C, strain skt5, active compounds read low 0.99 | locus YBR009C, strain hhf1, active compounds read low 0.98 | locus YBR021W, strain FUR4, active compounds read low 0.996 | locus YBR023C, strain chs3, active compounds read low 0.99 | locus YBR171W, strain sec66, active compounds read low 1 | locus YBR229C, strain ROT2, active compounds read low 1 | locus YBR231C, strain swc5, active compounds read low 1 | locus YBR279W, strain paf1, active compounds read low 0.99 | locus YCL011C, strain gbp2, active compounds read low 0.995 | locus YCL016C, strain dcc1, active compounds read low 0.975 | locus YCL029C, strain bik1, active compounds read low 1.02 | locus YCL061C, strain MRC1, active compounds read low 0.959 | locus YCL069W, strain vba3, active compounds read low 0.999 | locus YCR088W, strain abp1, active compounds read low 0.997 | locus YDL005C, strain med2, active compounds read low 0.99 | locus YDL035C, strain GPR1, active compounds read low 0.973 | locus YDL040C, strain nat1, active compounds read low 1 | locus YDL074C, strain BRE1, active compounds read low 1.01 | locus YDL101C, strain DUN1, active compounds read low 1.02 | locus YDL134C, strain PPH21, active compounds read low 0.997 | locus YDL185W, strain tfp1, active compounds read low 1 | locus YDL192W, strain arf1, active compounds read low 0.991 | locus YDR001C, strain nth1, active compounds read low 1.01 | locus YDR069C, strain doa4, active compounds read low 0.989 | locus YDR101C, strain arx1, active compounds read low 1.01 | locus YDR137W, strain rgp1, active compounds read low 1.08 | locus YDR150W, strain NUM1, active compounds read low 0.995 | locus YDR159W, strain sac3, active compounds read low 0.985 | locus YDR162C, strain NBP2, active compounds read low 0.99 | locus YDR195W, strain ref2 0.953 | locus YDR297W, strain sur2, active compounds read low 0.994 | locus YDR318W, strain mcm21, active compounds read low 1.01 | locus YDR334W, strain swr1, active compounds read low 1 | locus YDR335W, strain msn5, active compounds read low 0.998 | locus YDR388W, active compounds read low 1.01 | locus YDR392W, strain spt3, active compounds read low 0.802 | locus YDR502C, strain sam2, active compounds read low 0.997 | locus YEL003W, strain gim4, active compounds read low 0.997 | locus YEL037C, strain rad23, active compounds read low 1 | locus YEL061C, strain CIN8 (second series), active compounds read low 1 | locus YEL061C, strain CIN8, active compounds read low 0.998 | locus YER015W, strain faa2, active compounds read low 0.992 | locus YER016W, strain bim1, active compounds read low 1 | locus YER110C, active compounds read low 1.02 | locus YER111C, strain swi4, active compounds read low 1 | locus YER155C, strain BEM2 (second series), active compounds read low 0.91 | locus YER155C, strain BEM2, active compounds read low 1.02 | locus YER167W, strain BCK2, active compounds read low 0.996 | locus YFR010W, strain ubp6, active compounds read low 0.999 | locus YGL078C, strain dbp3, active compounds read low 0.993 | locus YGL086W, strain mad1, active compounds read low 0.989 | locus YGL167C, strain pmr1, active compounds read low 0.978 | locus YGL173C, strain kem1, active compounds read low 0.99 | locus YGL227W, strain vid30, active compounds read low 1.01 | locus YGL240W, strain doc1, active compounds read low 0.986 | locus YGL248W, strain PDE1, active compounds read low 1.01 | locus YGL253W, strain hxk2, active compounds read low 1.01 | locus YGR078C, strain PAC10, active compounds read low 1.02 | locus YGR135W, strain pre9, active compounds read low 0.998 | locus YGR229C, strain SMI1, active compounds read low 0.976 | locus YGR252W, strain gcn5, active compounds read low 0.937 | locus YHR013C, strain ard1, active compounds read low 0.901 | locus YHR027C, strain rpn1, active compounds read low 0.989 | locus YHR030C, strain SLT2, active compounds read low 1 and 0.991 | locus YHR079C, strain IRE1 (second series), active compounds read low 1.01 | locus YHR079C, strain IRE1, active compounds read low 0.995 | locus YHR094C, strain hxt1, active compounds read low 1.01 | locus YHR129C, strain ARP1, active compounds read low 1.01 | locus YHR142W, strain chs7, active compounds read low 1.01 | locus YHR200W, strain rpn10, active compounds read low 0.996 | locus YIL066C, strain RNR3, active compounds read low 0.984 | locus YIL073C, strain SPO22, active compounds read low 1.02 | locus YIL125W, strain kgd1, active compounds read low 0.994 | locus YIR030C, strain dcg1, active compounds read low 1.01 | locus YJL092W, strain hpr5, active compounds read low 1 | locus YJL095W, strain BCK1 (second series), active compounds read low 1.01 | locus YJL095W, strain BCK1, active compounds read low 1.02 and 1 | locus YJL115W, strain asf1, active compounds read low 0.977 | locus YJL129C, strain trk1, active compounds read low 1.09 | locus YJL134W, strain LCB3, active compounds read low 1 | locus YJL154C, strain vps35, active compounds read low 1.01 | locus YJL164C, strain tpk1, active compounds read low 0.98 | locus YJL166W, strain qcr8, active compounds read low 0.981 | locus YJL168C, strain set2, active compounds read low 1.01 | locus YJL187C, strain SWE1 (second series), active compounds read low 1.02 | locus YJL187C, strain SWE1, active compounds read low 0.998 | locus YJR043C, strain POL32, active compounds read low 1.02 | locus YJR066W, strain TOR1, active compounds read low 0.97
